# Assay results taken from the supplement of paper PMC6992640.
# System: HCI01 (cells of a triple-negative basal-like breast cancer xenograft)
# Assay: cell viability of combination (% of vehicle); higher = less cytotoxic
# Details: 1 µM; 72 h; partner dose: 10 nM
# Protocol: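 PDX cells were treated for 72 h with each drug at 1 µM plus afatinib (10 nM; 1 µM for WHIM30). Luciferase viability is expressed as percent of vehicle.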
row,SMILES,cell viability of combination
1,C=C1C(=CC=C2CCCC3(C)C2CCC3C(C)CCCC(C)(C)O)CC(O)CC1O (configuration not stated) [Calcitriol] + CN(C)C/C=C/C(=O)Nc1cc2c(Nc3ccc(F)c(Cl)c3)ncnc2cc1O[C@H]1CCOC1 [Afatinib],42.1
2,CC(C)C[C@H](NC(=O)[C@H](Cc1ccccc1)NC(=O)c1cnccn1)B(O)O [Bortezomib] + CN(C)C/C=C/C(=O)Nc1cc2c(Nc3ccc(F)c(Cl)c3)ncnc2cc1O[C@H]1CCOC1 [Afatinib],22.5
3,CC(=O)c1cc2c(o1)C(=O)c1ccccc1C2=O [Napabucasin] + CN(C)C/C=C/C(=O)Nc1cc2c(Nc3ccc(F)c(Cl)c3)ncnc2cc1O[C@H]1CCOC1 [Afatinib],16.2
4,CC[C@@]1(O)C(=O)OCc2c1cc1n(c2=O)Cc2cc3c(CN(C)C)c(O)ccc3nc2-1.Cl [Topotecan HCl] + CN(C)C/C=C/C(=O)Nc1cc2c(Nc3ccc(F)c(Cl)c3)ncnc2cc1O[C@H]1CCOC1 [Afatinib],41.4
5,CCCCc1oc2ccc(NS(C)(=O)=O)cc2c1C(=O)c1ccc(OCCCN(CCCC)CCCC)cc1 [Dronedarone] + CN(C)C/C=C/C(=O)Nc1cc2c(Nc3ccc(F)c(Cl)c3)ncnc2cc1O[C@H]1CCOC1 [Afatinib],48.1
6,Cc1cc(-n2c(=O)[nH]c(=O)n(C)c2=O)ccc1Oc1ccc(SC(F)(F)F)cc1 [Toltrazuril] + CN(C)C/C=C/C(=O)Nc1cc2c(Nc3ccc(F)c(Cl)c3)ncnc2cc1O[C@H]1CCOC1 [Afatinib],58.1
7,Cl.OC(c1cc(C(F)(F)F)nc2c(C(F)(F)F)cccc12)C1CCCCN1 (configuration not stated) [Mefloquine hydrochloride] + CN(C)C/C=C/C(=O)Nc1cc2c(Nc3ccc(F)c(Cl)c3)ncnc2cc1O[C@H]1CCOC1 [Afatinib],49.3
8,O=C(C=Cn1cnc(-c2cc(C(F)(F)F)cc(C(F)(F)F)c2)n1)NNc1cnccn1 + CN(C)C/C=C/C(=O)Nc1cc2c(Nc3ccc(F)c(Cl)c3)ncnc2cc1O[C@H]1CCOC1 [Afatinib],39.3
9,CSc1ccc2c(c1)N(CCC1CCCCN1C)c1ccccc1S2.Cl (configuration not stated) [Thioridazine HCl] + CN(C)C/C=C/C(=O)Nc1cc2c(Nc3ccc(F)c(Cl)c3)ncnc2cc1O[C@H]1CCOC1 [Afatinib],61.8
10,CCCCCCCCCCCCCCCCOP(=O)([O-])OCC[N+](C)(C)C [Miltefosine] + CN(C)C/C=C/C(=O)Nc1cc2c(Nc3ccc(F)c(Cl)c3)ncnc2cc1O[C@H]1CCOC1 [Afatinib],56.7
11,CNC(=O)c1cc(Oc2ccc(NC(=O)Nc3ccc(Cl)c(C(F)(F)F)c3)c(F)c2)ccn1.Cl [Regorafenib hydrochloride] + CN(C)C/C=C/C(=O)Nc1cc2c(Nc3ccc(F)c(Cl)c3)ncnc2cc1O[C@H]1CCOC1 [Afatinib],52
12,C=CC(=O)N1CCC(Oc2cc3c(Nc4ccc(Cl)c(Cl)c4F)ncnc3cc2OC)CC1 [Poziotinib] + CN(C)C/C=C/C(=O)Nc1cc2c(Nc3ccc(F)c(Cl)c3)ncnc2cc1O[C@H]1CCOC1 [Afatinib],42.9
13,O=C(O)c1cc(O)c(O)c(O)c1 [Gallic acid] + CN(C)C/C=C/C(=O)Nc1cc2c(Nc3ccc(F)c(Cl)c3)ncnc2cc1O[C@H]1CCOC1 [Afatinib],51.4
14,Clc1ccc(C(Cn2ccnc2)OCc2ccsc2Cl)c(Cl)c1 (configuration not stated) [Tioconazole] + CN(C)C/C=C/C(=O)Nc1cc2c(Nc3ccc(F)c(Cl)c3)ncnc2cc1O[C@H]1CCOC1 [Afatinib],65.4
15,Cn1cnc2c(F)c(Nc3ccc(Br)cc3F)c(C(=O)NOCCO)cc21 + CN(C)C/C=C/C(=O)Nc1cc2c(Nc3ccc(F)c(Cl)c3)ncnc2cc1O[C@H]1CCOC1 [Afatinib],40.5
16,[O-]n1ccccc1=S.[O-]n1ccccc1=S.[Zn+2] [Zinc Pyrithione] + CN(C)C/C=C/C(=O)Nc1cc2c(Nc3ccc(F)c(Cl)c3)ncnc2cc1O[C@H]1CCOC1 [Afatinib],47.4

row,SMILES,cell viability of combination
1,COc1cc(Nc2ncc(F)c(Nc3ccc4c(n3)N(COP(=O)(O)O)C(=O)C(C)(C)O4)n2)cc(OC)c1OC [Fostamatinib (R788)] + CN(C)C/C=C/C(=O)Nc1cc2c(Nc3ccc(F)c(Cl)c3)ncnc2cc1O[C@H]1CCOC1 [Afatinib],64.2
2,CS(=O)(=O)CCNCc1ccc(-c2ccc3ncnc(Nc4ccc(OCc5cccc(F)c5)c(Cl)c4)c3c2)o1.Cc1ccc(S(=O)(=O)O)cc1.Cc1ccc(S(=O)(=O)O)cc1 [Lapatinib Ditosylate] + CN(C)C/C=C/C(=O)Nc1cc2c(Nc3ccc(F)c(Cl)c3)ncnc2cc1O[C@H]1CCOC1 [Afatinib],41.6
3,CCOC(=O)C1=C(COCCN)NC(C)=C(C(=O)OC)C1c1ccccc1Cl (configuration not stated) [Amlodipine] + CN(C)C/C=C/C(=O)Nc1cc2c(Nc3ccc(F)c(Cl)c3)ncnc2cc1O[C@H]1CCOC1 [Afatinib],58.2
4,Cc1ccc(NC(=O)c2ccc(CN3CCN(C)CC3)cc2)cc1Nc1nc(-c2cccnc2)cs1 [Masitinib (AB1010)] + CN(C)C/C=C/C(=O)Nc1cc2c(Nc3ccc(F)c(Cl)c3)ncnc2cc1O[C@H]1CCOC1 [Afatinib],47.8
5,O=C(c1ccc(F)c(F)c1Nc1ccc(I)cc1F)N1CC(O)(C2CCCCN2)C1 (configuration not stated) [Cobimetinib] + CN(C)C/C=C/C(=O)Nc1cc2c(Nc3ccc(F)c(Cl)c3)ncnc2cc1O[C@H]1CCOC1 [Afatinib],42.2
6,COc1cccc2c1C(=O)c1c(O)c3c(c(O)c1C2=O)CC(O)(C(=O)CO)CC3OC1CC(N)C(O)C(C)O1 (configuration not stated) [Doxorubicin] + CN(C)C/C=C/C(=O)Nc1cc2c(Nc3ccc(F)c(Cl)c3)ncnc2cc1O[C@H]1CCOC1 [Afatinib],43.8
7,C1=C\COCc2cc(ccc2OCCN2CCCC2)Nc2nccc(n2)-c2cccc(c2)COC/1 [Pacritinib] + CN(C)C/C=C/C(=O)Nc1cc2c(Nc3ccc(F)c(Cl)c3)ncnc2cc1O[C@H]1CCOC1 [Afatinib],37.8
8,Nc1ccc2cc3ccc([NH3+])cc3nc2c1.Nc1ccc2cc3ccc([NH3+])cc3nc2c1.O=S(=O)([O-])[O-] [Proflavine Hemisulfate] + CN(C)C/C=C/C(=O)Nc1cc2c(Nc3ccc(F)c(Cl)c3)ncnc2cc1O[C@H]1CCOC1 [Afatinib],59.6
9,CCC(=C(c1ccccc1)c1ccc(OCCN(C)C)cc1)c1ccccc1.O=C(O)CC(O)(CC(=O)O)C(=O)O [Tamoxifen Citrate] + CN(C)C/C=C/C(=O)Nc1cc2c(Nc3ccc(F)c(Cl)c3)ncnc2cc1O[C@H]1CCOC1 [Afatinib],65
10,COc1cc2nccc(Oc3ccc(NC(=O)Nc4cc(C)on4)c(Cl)c3)c2cc1OC [Tivozanib (AV-951)] + CN(C)C/C=C/C(=O)Nc1cc2c(Nc3ccc(F)c(Cl)c3)ncnc2cc1O[C@H]1CCOC1 [Afatinib],43.9
11,CC(C)c1nc(CN(C)C(=O)NC(C(=O)NC(Cc2ccccc2)CC(O)C(Cc2ccccc2)NC(=O)OCc2cncs2)C(C)C)cs1 (configuration not stated) [Ritonavir] + CN(C)C/C=C/C(=O)Nc1cc2c(Nc3ccc(F)c(Cl)c3)ncnc2cc1O[C@H]1CCOC1 [Afatinib],49.1
12,CCOc1cc2ncc(C#N)c(Nc3ccc(F)c(Cl)c3)c2cc1NC(=O)C=CCN(C)C [Pelitinib (EKB-569)] + CN(C)C/C=C/C(=O)Nc1cc2c(Nc3ccc(F)c(Cl)c3)ncnc2cc1O[C@H]1CCOC1 [Afatinib],72.1
13,CS(=O)(=O)O.Cc1c(O)cccc1C(=O)NC(CSc1ccccc1)C(O)CN1CC2CCCCC2CC1C(=O)NC(C)(C)C (configuration not stated) [Nelfinavir Mesylate] + CN(C)C/C=C/C(=O)Nc1cc2c(Nc3ccc(F)c(Cl)c3)ncnc2cc1O[C@H]1CCOC1 [Afatinib],44.5
14,CC(Oc1cc(-c2cnn(C3CCNCC3)c2)cnc1N)c1c(Cl)ccc(F)c1Cl [(R)-Crizotinib] + CN(C)C/C=C/C(=O)Nc1cc2c(Nc3ccc(F)c(Cl)c3)ncnc2cc1O[C@H]1CCOC1 [Afatinib],66
15,CCc1oc2ccccc2c1C(=O)c1cc(Br)c(O)c(Br)c1 [Benzbromarone] + CN(C)C/C=C/C(=O)Nc1cc2c(Nc3ccc(F)c(Cl)c3)ncnc2cc1O[C@H]1CCOC1 [Afatinib],56.3
16,CN(C)c1ccc(O)c2c1CC1CC3C(N(C)C)C(=O)C(C(N)=O)=C(O)C3(O)C(=O)C1=C2O.Cl (configuration not stated) [Minocycline HCl] + CN(C)C/C=C/C(=O)Nc1cc2c(Nc3ccc(F)c(Cl)c3)ncnc2cc1O[C@H]1CCOC1 [Afatinib],66.6
